Hit rate of the full screen: of about 69,000 compounds, about 8,600 (12%) showed an effect of 50% or more. The sample holds strong results, similar compounds and a random draw of the others, so the mix is not that of the screen.

In this experiment the test system is Plasmodium berghei. Description: Screen against P. berghei liver stage (PbLuc), transformed with Luciferase, at 10uM. The experiment is classed as functional, HepG2. Particulars: tested at 10 uM.
Regarding `Cc1cnn(C2CCCN(C(=O)CCc3cscn3)C2)c1` (stereo not drawn), the INHIBITION stood at 33.7%. `COCCNC(=O)[C@H]1CN(c2nnc(C)s2)C[C@H]2OCC[C@@H]12`: the INHIBITION worked out at 52.9%. Then `CC(=O)N(Cc1ncc(C)o1)C1CCN(CCc2cnn(C)c2)C1` (stereo not drawn), with -36.1%; and `COc1cc(N2CCN(Cc3ccc(C)o3)C(CCO)C2)nc(N)n1` (stereo not drawn), with 35.2%; and `c1cc(CO[C@@H]2CN(Cc3ccoc3)[C@@H]3CCCO[C@@H]32)ccn1`, with 47.5%.

With `c1ccc(COC[C@@H]2CCC[C@@]23CNCCO3)nc1`, the INHIBITION worked out at 72%. Then `CN1CCN(C(=O)Cn2ccc3c(Cl)cccc32)CC1`, with -13.6%. Then `CC(C(=O)NCc1ccc(N2CCN(C)CC2)nc1)n1cccn1` (stereo not drawn), with 2.243%; and `CC(C)(C)NC[C@@H]1CCC[C@@H]2CN(Cc3csnn3)C[C@@H]21`, with -39.2%.

Turning to `O=C(c1ccccc1)N1Cc2nccn2CC(Cn2ncccc2=O)C1` (stereo not drawn), the INHIBITION is listed as 11.5%. `Cc1ccc(CN2CCO[C@@H]3C[C@@H](C(=O)NC(C)C)C[C@H]32)o1`: the INHIBITION is -26.5%. Take `c1ccc(-c2ccc(C3CNCCO3)nc2)cc1` (stereo not drawn): the INHIBITION was 84%.

On to `CO[C@H]1CCN(Cc2cnn(C)c2)[C@@H]2CN(Cc3cccnc3)C[C@H]12`, for which the INHIBITION was 0%.

With `CCc1ccc(C(=O)Nc2cc(N3CCNC3=O)ccc2Cl)o1`, the INHIBITION came out at 32.9%.

Consider `Cc1ncc2c(n1)CCN(Cc1nc(Cc3ccccc3)no1)C2`, for which the INHIBITION was -154%. In the case of `COCc1cnc2n1CCN(C(=O)C1=CCCCC1)C2C` (stereo not drawn), the INHIBITION came out at 14.2%.

Take `NC(=O)CN(Cc1ccc(Br)cc1)C(=O)c1cnccn1`: the INHIBITION came out at 4.22%. To `CNc1cc(CCNC(=O)CC(C)C)nc(-c2ccccn2)n1` belongs -27.4%; to `COc1cc(CNCc2c(C)nn(CC(C)C)c2N(C)C)ccn1`, 77.1%; to `CCCn1nnnc1COc1cc(OC)ccc1C(N)=O`, -15%.

Take `Cn1nc2c(cc1=O)CN(Cc1coc(-c3cccc(F)c3)n1)CC2`: the INHIBITION was determined as 9.54%. For `Cc1occc1C(=O)N1C[C@@H]2CCCO[C@@H]2[C@H](NS(C)(=O)=O)C1`, the INHIBITION is 43%. Then `Cn1cc(CN2CCC3(CCC(C(=O)NCC4CC4)C3)CC2)cn1` (stereo not drawn), with 20.1%; and `c1ccc(OC2COC3(CCN(CC4CC4)CC3)C2)nc1` (stereo not drawn), with 53.2%; and `Cn1c(CCNc2nccnc2C#N)nc2cc(Cl)ccc21`, with 32.3%. To `FC1(F)CCN(Cc2ccncc2)CC12CCN(c1cnccn1)C2` (stereo not drawn) belongs -13.2%; to `CC(C)(C)c1nc(CNC2CCCN(c3cccnn3)C2)no1` (stereo not drawn), 79.2%; to `Cc1ccc(N2CCC3(CC2)CNC(=O)CO3)nn1`, 21.7%. Take `O=C(NCC1CCOCC1)[C@@H]1C[C@@H]2[C@@H](CCN2Cc2ccoc2)O1`: the INHIBITION stood at 12.5%. Then `Cc1ccc(CC(=O)NC(C)C(=O)N2CCS(=O)(=O)CC2)cc1` (stereo not drawn), with -11.1%; and `c1ncc(-c2ccc(C3CNCCO3)nc2)cn1` (stereo not drawn), with 24.8%; and `CN(C)CC1(O)CCCN(C(=O)Cn2ccc3ccccc32)CC1` (stereo not drawn), with 89.9%. Then `CCc1nnc(CNC2CCCN(Cc3noc(C4CC4)n3)C2)o1` (stereo not drawn), with -16%; and `C[C@@H]1CN(Cc2cc3ccccc3n2C)CC[C@]1(C)O`, with -13.6%; and `Cc1ccsc1CN1CCc2nc3ccsc3c(=O)n2CC1`, with 35.2%. For the molecule `CN(C)S(=O)(=O)N1CCCC(c2cccc(Cc3ccc(F)cc3)n2)C1` (stereo not drawn), the INHIBITION worked out at 96%. To `Cc1ccccc1CCCN(Cc1ccccn1)S(C)(=O)=O` belongs 51%; to `Cc1ncnc2c1CCN(C(=O)c1cccn1C)CC2`, -0.388%; to `COCCC(=O)Nc1cc(CC(C)(C)C)n[nH]1`, -28.6%. To `COc1ccc(F)c(F)c1CN1CCC2(CC1)[C@H](O)C[C@@H]2OCCN` belongs 7.31%. Take `CN(Cc1ccco1)C(=O)Nc1ccc(=O)n(C)c1`: the INHIBITION came out at 60.1%. On to `O=C(CCC1CCCO1)NCCCO` (stereo not drawn), for which the INHIBITION is recorded as 51%.

`CC1CCCN(Cc2ccc(CNC(=O)NCc3ccncc3)cc2)C1` (stereo not drawn): the INHIBITION is 22.5%. Then `Cc1nc(C)c(Cc2nc(C3CC3)n[nH]2)c(=O)[nH]1`, with 29%.

`Fc1ccccc1CN1C[C@@H]2CN(Cc3cccnc3)CCO[C@@H]2C1`: the INHIBITION is 27.5%. As to `CC(C)(C)C(=O)NCCCC(=O)NC(C)(C)c1ccc2c(c1)OCO2`, the INHIBITION is recorded as 27.4%. To `CC(C)CCN1C2(CCN(C(=O)C3(C)CC3)C2)c2ccccc2S1(=O)=O` (stereo not drawn) belongs 6.55%; to `COc1ccccc1CN(Cc1cccc(C)c1)C(=O)[C@@H](N)CC(=O)O`, 11.8%. Then `Cc1ccc(CN2CC[C@H]3C(=O)N(Cc4cccnc4)CCO[C@H]3C2)o1`, with 33.4%; and `c1cncc(COC[C@H]2CC[C@H]3[C@H](CCN3Cc3nccs3)O2)c1`, with 39.2%; and `N#CCCCOc1cccnc1NC(=O)CC1CCCCC1`, with 20.9%. To `CCCS(=O)(=O)N1C[C@@H]2C[C@H](C(=O)N3CCCC3)[C@H](C1)O2` belongs 35.8%; to `O=C(c1ccc(F)cc1F)N(CC(F)(F)F)C1CCOCC1`, 3.04%. Regarding `CC(C)n1cc(S(=O)(=O)N2CCSCC2)cn1`, the INHIBITION came out at -28.8%.

On to `O=C(c1cc[nH]n1)N1CCCC1c1cncc(CN2CCOCC2)n1` (stereo not drawn), for which the INHIBITION was 11.8%. To `CC(C)CC(=O)N1CCN(Cc2cc(-c3ccncc3)nn2C)CC1` belongs -23.8%; to `O=C(c1cccnc1)N1CCC2(CC1)COCCN(c1ncccn1)C2`, 16.8%; to `CCc1cnc(N2CC[C@@H]3CN(CCC(C)C)S(=O)(=O)[C@@H]3CC2)nc1`, -23.7%. To `Cc1ccc(N2C[C@@H]3CN(Cc4csc(C)n4)CCO[C@@H]3C2)nn1` belongs 42.6%; to `O=C(N[C@@H]1CN(Cc2ccoc2)C[C@@H]2CCCO[C@@H]21)C1CCC1`, 72%.

Consider `Cc1ccc(NC2CCN(C(=O)c3cccnc3N(C)C)CC2)nn1`, for which the INHIBITION is 21.6%.

With `Cc1nc(CCNC(=O)NCC(c2ccco2)N(C)C)cs1` (stereo not drawn), the INHIBITION was 55.6%.

As for `Cc1cccc(CN2CCC3(CC2)COC(COCC2CC2)C3)n1` (stereo not drawn), the INHIBITION was determined as 43%.

`O=C(c1ccco1)N1CCOCC2(C1)CN(c1ccoc1)C(=O)CO2` (stereo not drawn): the INHIBITION was determined as -8.28%.

Turning to `CN1CCC2(CC1)CN(C(=O)c1onc3ccccc13)CCCN2C`, the INHIBITION is recorded as 24.2%. Then `CCc1nnc2n1CCN(C(=O)c1csc(-c3cnn(C)c3)n1)C2`, with 29.7%; and `Cc1nc(CN2CCCC(N(C)CC3(O)CCCCC3)C2)no1` (stereo not drawn), with -3.2%; and `CCS(=O)(=O)N1Cc2[nH]nc(COCc3cccnc3)c2C1`, with 58.3%.

For `CCN1CCC2(CCC(=O)N2Cc2cccc(C)n2)CC1`, the INHIBITION is -6.77%.

Consider `COc1cccc(-c2noc(-c3ccc(NCCCN)nc3)n2)c1OC`, for which the INHIBITION came to 46.7%.

Consider `COCCc1noc(CN2CCCC2c2c(C)nn(C)c2OC)n1` (stereo not drawn), for which the INHIBITION amounted to 17.4%.

Turning to `COc1ccccc1C1CNC(=O)c2nc(-c3ncc[nH]3)[nH]c2C1` (stereo not drawn), the INHIBITION came out at 1.81%. To `Cc1ccc(N2C[C@H]3CCC[C@@H](CN4CCOCC4)[C@H]3C2)nn1` belongs 61.9%. To `CC(C)[C@H](NS(C)(=O)=O)C(=O)NCc1cc(-c2ccccc2)n[nH]1` belongs 33.7%. Then `c1cnn(-c2ccc(CN3CCCC(Cn4cncn4)C3)cc2)c1` (stereo not drawn), with 13.3%; and `CNC(=O)c1ccc(C2CN(C(=O)c3cncs3)CCO2)nc1` (stereo not drawn), with 50%. Consider `N#Cc1ccnc(N2CCN(Cc3cccc(F)c3)CC2)c1`, for which the INHIBITION came out at -23.7%. Turning to `Cc1cnn(CCNCC(=O)N2CCN(c3ccccc3)CC2)c1`, the INHIBITION was -3.48%.

`O=C(Cc1ccc2c(c1)CCCC2)NCCc1ccccn1`: the INHIBITION was found to be 70.7%. With `Cn1ncc2c1CCCC2NCc1cnc(-c2ccccc2)nc1` (stereo not drawn), the INHIBITION was found to be 33%.

Take `O=C(c1ccoc1)N1CC[C@@H](N2CCOCC2)[C@@H]1Cc1ccccc1`: the INHIBITION was determined as 35.7%.

Regarding `CC1CN(Cc2cnn(C)c2)CCN1c1ccc2nncn2n1` (stereo not drawn), the INHIBITION was 10%. Regarding `CCS(=O)(=O)CCN1CCC(N(C)Cc2ncc(C)o2)C1` (stereo not drawn), the INHIBITION is given as 74.4%. On to `CN1CC2(CCN(C(=O)c3ccc4c(=O)n(C)cnc4c3)CC2)CC1=O`, for which the INHIBITION came to 32.5%. Take `O=C(NCc1cncc2c1CCN(CC1CCOC1)C2)c1ccno1` (stereo not drawn): the INHIBITION was found to be -0.813%.

For the molecule `CSc1nc2ncc3c(=O)n(CCN4CCCCC4)ccc3n2n1`, the INHIBITION turned out to be 51%.

Consider `O=S(=O)(C1CC1)N1CCC2(CN(c3ccccn3)C2)C1`, for which the INHIBITION amounted to 24.9%. As to `Cc1cc2c(=O)n3c(nc2s1)CCN(C(=O)c1c(C)noc1C)CC3`, the INHIBITION is given as 41.2%.

With `O=C(O)c1cn(CC2CCCN(c3ccc4ccccc4n3)C2)nn1` (stereo not drawn), the INHIBITION was 46.6%.

In the case of `CSc1nc2ncc3c(=O)n(C)ccc3n2n1`, the INHIBITION was determined as -3.73%. For the molecule `N#Cc1ccc(OC2CCN(C(=O)c3ccc4c(c3)OCO4)CC2)nc1`, the INHIBITION is listed as 40.9%.

As to `Cc1nc(C(C)C)ncc1C(=O)N1CCCC(N2CCCC2)C1` (stereo not drawn), the INHIBITION was 26.8%. As for `Fc1ccc(N2CCN(CCCc3cn[nH]c3)CC2)cc1`, the INHIBITION amounted to 31.6%. To `CCN1C(=O)CCCC12CCCN(C(=O)c1occc1C)C2` (stereo not drawn) belongs 23.5%. Take `CC(c1cccc(-c2nccn2CCc2cn[nH]c2)c1)N(C)C` (stereo not drawn): the INHIBITION stood at 85.9%. Consider `CCS(=O)(=O)N1Cc2ncn(CC3CC3)c2C(COC)C1` (stereo not drawn), for which the INHIBITION amounted to 11.5%. To `COCCO[C@H]1CCN(C(=O)c2ccno2)[C@H]1Cc1ccncc1` belongs 18.3%.

Regarding `Cc1cc(N2CCN(Cc3ccnn3C)CC2)cc(C2CCCN2)n1` (stereo not drawn), the INHIBITION was found to be 37.45%. Turning to `COCc1nn(CC2CC2)c2c1CN(Cc1cncn1C)CC2`, the INHIBITION is -88.6%. To `CC(c1ccccc1Cl)N(C(=O)CSCC(N)=O)C1CC1` (stereo not drawn) belongs 30.4%; to `COCC1c2nnn(C)c2CCN1C(=O)c1ccc(OC)c(F)c1` (stereo not drawn), 44.8%. Then `CC(C)Cn1cc(C(=O)NC2CCS(=O)(=O)C2)c2ccccc2c1=O` (stereo not drawn), with 28.6%. To `O=C(c1cccc(Cn2ccnc2)c1)N1CCCC(n2ccnc2)C1` (stereo not drawn) belongs 22.3%.

Take `Cc1ccc(C(=O)N2CC[C@@H]3[C@H]2CCC(=O)N3CC2CC2)o1`: the INHIBITION amounted to 37.9%.

Consider `Cn1ccnc1N1CCN(C(=O)Cc2ccccc2)CC1`, for which the INHIBITION is 34.2%. Take `CCC(Nc1nnnn1-c1ccccc1)C(=O)Nc1ccccc1C` (stereo not drawn): the INHIBITION is -19.1%. For the molecule `CCOCC1CN(C(=O)N(C)C)Cc2nnn(CC3CC3)c21` (stereo not drawn), the INHIBITION is -3.51%. Then `Cc1cccc(CNC(=O)CNc2cc(CO)ccc2Cl)c1`, with 14.2%.

The values are drawn from ChEMBL document CHEMBL4513216, “Probing the Open Global Health Chemical Diversity Library for Multistage-Active Starting Points for Next-Generation Antimalarials” (ACS Infect Dis, 2020).
